ALOX12 inh = Primary qHTS assay for inhibitors of human arachidonate 12S-lipoxygenase (ALOX12): Round 2 | 1.1% of 580,000 active | Potency, µM (highest dose often 108 µM), for the others: top-dose activity change, negative = inhibition, hits mostly inhibitors | purified 12hLO, xylenol orange hydroperoxide absorbance | Polyunsaturated fatty acid lipoxygenase ALOX12 (Homo sapiens), P18054
Target sequence (P18054 whole entry, looked up): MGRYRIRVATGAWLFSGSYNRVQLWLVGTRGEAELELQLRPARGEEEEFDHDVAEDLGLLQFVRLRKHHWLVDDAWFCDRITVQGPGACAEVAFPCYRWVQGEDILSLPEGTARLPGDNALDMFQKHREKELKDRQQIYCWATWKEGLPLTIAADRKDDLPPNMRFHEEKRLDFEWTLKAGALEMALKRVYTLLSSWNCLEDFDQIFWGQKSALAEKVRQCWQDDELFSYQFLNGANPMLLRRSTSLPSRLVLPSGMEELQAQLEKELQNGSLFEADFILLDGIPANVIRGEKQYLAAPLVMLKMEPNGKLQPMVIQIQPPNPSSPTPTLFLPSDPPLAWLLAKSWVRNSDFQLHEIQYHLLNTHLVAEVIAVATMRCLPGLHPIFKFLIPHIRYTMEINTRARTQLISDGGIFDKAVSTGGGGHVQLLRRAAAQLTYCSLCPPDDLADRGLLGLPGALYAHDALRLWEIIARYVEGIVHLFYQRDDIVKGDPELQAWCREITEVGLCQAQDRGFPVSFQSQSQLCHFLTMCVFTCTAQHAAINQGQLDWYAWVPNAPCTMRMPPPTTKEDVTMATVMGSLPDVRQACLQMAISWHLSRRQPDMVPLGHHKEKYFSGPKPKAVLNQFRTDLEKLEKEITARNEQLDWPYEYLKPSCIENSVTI
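Purified human 12hLO (150 nM final) in 25 mM Hepes, 0.01% Triton X-100, pH 7.0 was preincubated 15 min at room temperature with compound. Then 40 uM arachidonic acid was added, 30 min. Hydroperoxide was read by Fe-XO absorbance ratio 573/405 nm.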
DT40 TDP1 no CPT = qHTS for Inhibitors of human tyrosyl-DNA phosphodiesterase 1 (TDP1): qHTS in cells in absence of CPT. DT40 Tdp1-/- hTDP1 cells, no CPT, ATP luminescence, 48 h. 15% of 420,000 active. Potency, µM (top dose mostly 46.2 µM), without a hit: at the top dose activity change, negative = growth inhibition, actives largely listed as inhibitors; also: nearly all actives have a fitted effect of over 55% in size
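Cells were dispensed at 400 per well, compounds added by pin tool, plates incubated ≥48 hr at 37 °C, then CellTiter-Glo added for 30 min at room temperature before luminescence reading. Line: DT40 Tdp1-/- complemented with hTDP1; camptothecin omitted.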
TDP1 cell CPT = qHTS for Inhibitors of human tyrosyl-DNA phosphodiesterase 1 (TDP1): qHTS in cells in presence of CPT; chicken DT40 Tdp1-/-;hTDP1 cells + 20 nM CPT, ATP luminescence, 48 h; Potency, µM (series often up to 46.2 µM), without a hit: at the highest dose activity change, negative = growth inhibition, actives largely listed as inhibitors; 12% of 420,000 active; AID 686979, 2013; also: nearly all actives have a fitted effect of over 55% in size
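Chicken DT40 Tdp1-/- cells complemented with human TDP1, 400 cells/well, exposed to compounds plus 20 nM camptothecin for at least 48 h at 37 C; viability read as ATP content by CellTiter-Glo luminescence.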
VP16 counter = VP16 counterscreen qHTS for inhibitors of ROR gamma transcriptional activity. Potency, µM (highest dose often 53.6 µM), without a hit: top-dose activity, negative = inhibition, hits mostly inhibitors. Drosophila S2 Gal4-VP16 UAS-luciferase, luminescence, 20 h. 3.5% of 310,000 active. AID 2546, 2010;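 also: Gal4-VP16 expression switched on by copper sulfate through the metallothionein promoter; nearly all actives have a fitted effect of over 50% in size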
ELG1 repair inh = qHTS screen for small molecules that inhibit ELG1-dependent DNA repair in human embryonic kidney (HEK293T) cells expressing luciferase-tagged ELG1; HEK293T ELG1-luciferase reporter, luminescence, 16 h; DNA damage induced by 5-fluorouridine; Potency, µM (top dose mostly 46.1 µM), without a hit: at the highest dose activity change, negative = inhibition, hits mostly inhibitors; 2.3% of 330,000 active; AID 504467, 2011; also: nearly all actives have a fitted effect of over 55% in size
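Luminescence from the luciferase reporter, measured 30 min after ONE-Glo reagent at room temperature, was the read-out. Beforehand, 2,000 cells per well were exposed for 16 hr at 37 °C to 5-fluorouridine together with compound or vehicle.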
RORgamma inh = qHTS for inhibitors of ROR gamma transcriptional activity; 5.4% of 310,000 active; Nuclear receptor ROR-gamma (Mus musculus), P51450; Potency, µM (highest dose often 53.6 µM), inactives show at the highest dose activity change, negative = inhibition, most hits filed as inhibitors; Drosophila S2 Gal4-RORgamma UAS-luciferase reporter, 20 h; also: nearly all actives have a fitted effect of over 60% in size
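Luminescence from a UAS-regulated Photinus luciferase reporter in stably transfected Drosophila Schneider cells is measured; decreased signal marks ROR gamma inhibition. Fusion expression is induced by 700 uM copper sulfate for 20 hr.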
* = called active by the depositor; ? = inconclusive; . = no result shown; ! = a repeat was not active; [ ] = remark or other dose. Sampled rows, rich in hits. Any-hit rate of the full collection: about 15%. Calls follow the shape of the dose curve; as a rule, active = well fitted curve in the direction sought with a large enough effect; inconclusive = small, poorly fitted or top-dose-only effect, or another doubt; inactive = no such curve, though single readings can be large; an effect the other way counts as inactive or inconclusive. % is scaled to controls: 0 for no effect and ±100 for the full control effect; potency is read from the fitted curve at half-maximal effect.

SMILES	ALOX12 inh	DT40 TDP1 no CPT	TDP1 cell CPT	VP16 counter	ELG1 repair inh	RORgamma inh
C[C@]12CC[C@H](O)CC1=CCC1C2CC[C@@]2(C)C1CC[C@@H]2NC(=O)[C@@H](N)Cc1ccccc1 (some centres not stated)	?	21µM*	?	.	-7%	.
COc1cccc(-c2nc(-c3ccccc3)c(-c3ccccc3)[nH]2)c1OCC(=O)O	?	-25%	-8%	7%	-1%	?
COc1ccc(CNCc2ccc3c(c2)OCO3)c(OC)c1OC	?	?	?	1%	-9%	-5%
O=C(CC(CC(=O)c1ccc(Br)cc1)c1cccnc1)c1ccc(Br)cc1	0%	15µM*	15µM*	-11%	-27%	?
COc1cc(OC)c(C2=CCN(S(=O)(=O)N3CCOCC3)CC2)c(OC)c1	14%	.	.	.	.	.
Cc1ccc(C(=O)OCc2nc3ccccc3o2)cc1	-10%	.	.	.	.	.
CCS(=O)(=O)c1ccc(OC)c(N=Nc2ccc(O)c3ncccc23)c1	?	?	?	?	?	1µM*
O=C(NC(=O)c1ccccc1)Nc1ccccn1	471%	.	.	1.6µM*	?	0.5µM*
NS(=O)(=O)c1ccc2nc(NC(=O)Nc3ccccc3F)sc2c1	27%	8.2µM*	?	9%	?	29%
CC(C)(C)c1ncc(NC(=O)c2cc[n+]([O-])cc2)cn1	7%	.	.	.	.	.
CCn1nccc1C(=O)N1CCC(Nc2nccnc2OC)CC1	68%	.	.	.	.	.
CCc1ccc(C(=O)c2cnc3ccc(C)cc3c2S(=O)(=O)c2ccc(OC)cc2)cc1	-30%	18µM*	23µM*	.	.	.
CS(=O)(=O)c1ccc2nc(NC(=O)c3cccc([N+](=O)[O-])c3)sc2c1	0%	18µM*	-14%	?	?	-12%
CC(=O)c1ccc(NC(=O)CSc2cn(CC(=O)N3CCCCC3)c3ccccc23)cc1	-10%	21µM*	?	.	.	.
CC(C)=CCC/C(C)=C/CNC(=O)C[C@H]1C[C@H](C(=O)N2CCCCC2)[C@@]2(CCc3ccccc3)c3[nH]c4cc(CCC(=O)N(C)C)ccc4c3CCN2C1=O	-15%	8.2µM*	10µM*	.	-11%	.
CC(=O)N1CCCc2cc(S(=O)(=O)N3CCCC(C(=O)NCc4ccccc4)C3)ccc21 (configuration not stated)	0%	26µM*!	?	2%	-2%	14%
CC(=O)NCC1(COc2cccnc2)C[C@@H](O)[C@@H](O)C1 (some centres not stated)	105%[176 µM]	.	.	.	.	.
Cc1cc(C)c2cc(CN(CCO)C(c3nnnn3Cc3ccc(F)cc3)C(C)C)c(=O)[nH]c2c1 (configuration not stated)	?	.	.	-14%	5.2µM*	2%
CCNc1nc(NCC)n2c(SCC(=O)Nc3ccc(CC)cc3)nnc2n1	.	?	21µM*	.	-4%	.
CC(C)(C)OC(=O)N1CCN(c2ccc(NC(=O)Cn3nnc(-c4ccccc4)n3)cc2)CC1	?	23µM*	?	4%	7%	?
Cc1cccc(NC(=O)C2CCN(S(=O)(=O)c3c(C)noc3/C=C/c3ccco3)CC2)c1C	-23%	-9%	-16%	.	.	.
COc1ccc(Cl)cc1C(=O)Nc1nc2ccccc2[nH]1	16%	-26%	?	6.3µM*	?	2.2µM*
CCn1ccc(C(=O)N2CCC(c3nn(C)c(=O)n3CCc3ccccc3)CC2)n1	44%	.	.	.	.	.
CC(C)(C)SCC(=O)Nc1cccc(CN2CCCC2)c1	12%	.	.	.	.	.
COC(CNC(=O)Cc1c(C)nc2cc(-c3ccccc3)nn2c1C)OC	22%	.	.	.	.	.
CC[C@@]1(O)C(=O)OCc2c1cc1n(c2=O)Cc2c-1nc1ccccc1c2/C=N/OC(C)(C)C	-11%[22.9 µM]	.	.	.	.	.
Nc1nc(NCCN2CCOCC2)nc(NCc2ccccc2)c1[N+](=O)[O-]	-13%	18µM*	?	-17%	-1%	-8%
CCOc1ccc(CSCCNC(=S)Nc2ccc(OC)cc2)cc1	45µM*	23µM*	?	7.1µM*	?	2µM*
CCOC(=O)C1(CCOc2ccccc2)CCN(Cc2cccc(OC)c2OC)CC1	12%	21µM*	?	-9%	12µM*	14%
